Experiment [1] can be described thus: qHTS assay to identify small molecule agonists of the RXR signaling pathway - cell viability counter screen (AID 1159529).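 Note: HEK 293T cells carrying an RXR-alpha UAS beta-lactamase reporter; series mostly up to about 77 µM; nearly all actives have a fitted effect of over 50% in size.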 Summed up:
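In this parallel viability measure, GeneBLAzer RXR-alpha HEK 293T cells (2% charcoal-stripped FBS) were given a 5 hr preincubation, treated with compounds 16 hr at 37 C, and read by CellTiter-Glo luminescence.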
On the technique in general: qHTS replaces the single test concentration by a dilution series.

Experiment [2] is described as follows: qHTS assay to identify small molecule antagonists of the retinoid acid receptor (RAR) signaling pathway - cell viability counter screen (AID 1159551). Note: nearly all actives have a fitted effect of over 35% in size. The procedure, abridged: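 C3RL4 RARE-luciferase line; cpds + retinol 1 uM final, 6 h, 37 C/5% CO2; CellTiter-Glo ATP luminescence, 30 min RT.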
A short description of experiment [3]: qHTS assay to identify small molecule antagonists of the retinoic acid receptor (RAR) signaling pathway (AID 1159552; note: nearly all actives have a fitted effect of over 50% in size). Summed up: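 C3RL4 RARE-luc cells, overnight plating; retinol 1 uM final added right after compound; 6 hr 37 C; luciferase read at 30 min RT.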
Experiment [4] is described as follows: qHTS assay to identify small molecule agonists of the retinoic acid receptor (RAR) signaling pathway (AID 1159553). Note: potency is the fitted concentration of half-maximal effect. Summed up:
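RARE-luc C3RL4 cells; overnight attachment 37 C/5% CO2; compound (DMSO) 6 hr; luciferase reagent, 30 min RT; luminescence read-out.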

A short description of experiment [5]: qHTS assay to identify small molecule antagonists of the estrogen related receptor (ERR) signaling pathway from Tox21 library - cell viability counter screen (AID 1224834). Note: nearly all actives have a fitted effect of over 30% in size. Summed up: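 Multiplexed viability counter screen in ERR cells: 17.5 h compound exposure at 37 C, CellTiter-Fluor added, 30 min at 37 C/5% CO2, fluorescence read.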
The target in experiment [6] is Luciferin 4-monooxygenase (Photinus pyralis) (UniProt P08659). Nature of the experiment: qHTS assay to identify small molecule inhibitors of firefly luciferase (AID 1224835). For activity change, negative = inhibition: series mostly up to about 120 µM. Note: nearly all actives have a fitted effect of over 25% in size. Note: potency is the fitted concentration of half-maximal effect. Summed up: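 Quantitative HTS format; KM concentrations of both substrates. Purified P. pyralis FLuc activity quantified from luminescence images.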
Sequence of Luciferin 4-monooxygenase (Photinus pyralis) (P08659 whole entry, looked up): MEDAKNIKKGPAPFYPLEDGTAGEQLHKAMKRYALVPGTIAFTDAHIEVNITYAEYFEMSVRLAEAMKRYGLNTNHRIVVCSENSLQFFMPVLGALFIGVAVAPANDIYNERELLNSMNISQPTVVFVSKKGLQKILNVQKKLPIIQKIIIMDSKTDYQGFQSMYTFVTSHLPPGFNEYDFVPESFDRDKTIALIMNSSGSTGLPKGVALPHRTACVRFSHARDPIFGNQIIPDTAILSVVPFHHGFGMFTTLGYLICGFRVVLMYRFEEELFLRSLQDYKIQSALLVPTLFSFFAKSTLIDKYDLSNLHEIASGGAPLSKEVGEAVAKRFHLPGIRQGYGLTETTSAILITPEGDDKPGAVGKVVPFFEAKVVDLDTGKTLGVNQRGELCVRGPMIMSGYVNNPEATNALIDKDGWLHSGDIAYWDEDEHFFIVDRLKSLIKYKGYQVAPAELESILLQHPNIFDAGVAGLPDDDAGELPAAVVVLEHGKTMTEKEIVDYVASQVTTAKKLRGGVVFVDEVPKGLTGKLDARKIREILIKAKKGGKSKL
The nature of experiment [7]: qHTS assay to identify small molecule agonists of the constitutive androstane receptor (CAR) signaling pathway - cell viability counter screen (AID 1224836). Note: series mostly up to about 92 µM; nearly all actives have a fitted effect of over 45% in size. The procedure, abridged:
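Using CellTiter-Fluor, viability of HepG2 cells harbouring hCAR and CYP2B6-2.2kb was measured following 23 h incubation with a 15-concentration compound series plus PK11195 (0.75 uM final).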

Experiment [8] has as its target Nuclear receptor subfamily 1 group I member 3 (Homo sapiens) (UniProt Q14994). Nature of the experiment: qHTS assay to identify small molecule antagonists of the constitutive androstane receptor (CAR) signaling pathway (AID 1224838).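 Note: HepG2 cells stably expressing hCAR with CYP2B6 luciferase reporter stimulated by CITCO; nearly all actives have a fitted effect of over 40% in size.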 The procedure, abridged:
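Read-out: ONE-Glo luciferase luminescence after 30 min at room temperature. HepG2-CYP2B6-hCAR double-stable cells, compounds in 15-point titration plus 50 nM CITCO final, 24 h at 37 C/5% CO2.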

The target is the same in experiment [9]. Description: qHTS assay to identify small molecule agonists of the constitutive androstane receptor (CAR) signaling pathway (AID 1224839).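 For activation: HepG2 cells stably carrying human CAR and a CYP2B6 luciferase reporter; series mostly up to about 92 µM.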 Note: nearly all actives have a fitted effect of over 15% in size. Note: potency is the fitted concentration of half-maximal effect. Summed up: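 Double-stable HepG2 cells (hCAR, CYP2B6-2.2kb) seeded 4 h before compound addition. Exposure 24 h with 0.75 uM PK11195 final. Luciferase detected by ONE-Glo.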
Experiment [10] is described as follows: qHTS assay to identify small molecule antagonists of the estrogen related receptor signaling pathway with the pleiotropic PPARgamma coactivator (PGC) from Tox21 10K library - cell viability counter screen (AID 1224840; active = well fitted cell-killing curve with a large enough effect in the repeat runs, not every such curve was filed as active; note: nearly all actives have a fitted effect of over 40% in size). Summed up: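 Fluorescence read-out of CellTiter-Fluor viability reagent, added after cells had been exposed to compound in DMSO for 17.5 h at 37 C; 30 min development at 37 C/5% CO2. Cells: PGC/ERR line, 2,000/well.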

Experiment [11] is described as follows: qHTS assay to identify small molecule antagonists of the estrogen related receptor signaling pathway with the pleiotropic PPARgamma coactivator (PGC) from Tox21 10K library (AID 1224841; call rule not given here; note: series mostly up to about 92 µM; actives are mostly falling curves and most rising ones were filed inactive; nearly all actives have a fitted effect of over 50% in size). Summed up:
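Luminescence read-out (One-Glo luciferase reagent, 30 min at room temperature) from PGC/ERR cells exposed to DMSO-dissolved test compounds for 18 h at 37 C; cells, 2,000 per well, had been preincubated 6 h before compound transfer.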

A short description of experiment [12]: qHTS assay to identify small molecule agonists of the estrogen related receptor signaling pathway with the pleiotropic PPARgamma coactivator (PGC) from Tox21 10K library (AID 1224842). Note: nearly all actives have a fitted effect of over 15% in size. Note: potency is the fitted concentration of half-maximal effect. The procedure, abridged: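 PGC/ERR reporter cells (NTP line) were seeded 2,000 per well, rested 6 h at 37 C/5% CO2, then pin-dosed with compounds in DMSO for 18 h at 37 C; luciferase read by One-Glo luminescence after 30 min at room temperature.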

Experiment [13] addresses Thyrotropin receptor (Homo sapiens) (UniProt P16473). Description: qHTS assay to identify small molecule agonists of the thyroid stimulating hormone receptor (TSHR) signaling pathway (AID 1224843; calls by dose curve; note: nearly all actives have a fitted effect of over 45% in size). The procedure, abridged:
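Compounds are titrated over 15 concentrations, in triplicate, onto TSHR-HEK293 cells seeded at 800/well. Plates sit 30 min at room temperature before cAMP-d2 and anti-cAMP cryptate are added; signal is read after a further hour.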

The nature of experiment [14]: qHTS assay to identify small molecule antagonists of the constitutive androstane receptor (CAR) signaling pathway - cell viability counter screen (AID 1224837). Note: series mostly up to about 92 µM; nearly all actives have a fitted effect of over 45% in size. Summed up: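 Read-out: CellTiter-Fluor fluorescence after 23 hr at 37 C/5% CO2. Cells: HepG2 double-stable for hCAR and CYP2B6-2.2kb. Compounds tested at 15 concentrations in the presence of CITCO, final concentration 50 nM.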

A short description of experiment [15]: qHTS assay to identify small molecule antagonists of the estrogen related receptor (ERR) signaling pathway - cell viability counter screen (AID 1224818). Note: series mostly up to about 46 µM. Summed up:
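Fluorescence from CellTiter-Fluor, read 30 min after reagent addition at 37 C, measured viability of ERR cells exposed to compounds for 17.5 h. Cells had settled 6 h before dosing.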

Experiment [16] can be described thus: qHTS assay to identify small molecule antagonists of the estrogen related receptor signaling pathway with the pleiotropic PPARgamma coactivator (PGC) cell viability counter screen (AID 1224822; note: series mostly up to about 46 µM). Summed up:
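Fluorescence read-out of CellTiter-Fluor after 30 min at 37 C; PGC/ERR cells, 2,000 per well, had been exposed to DMSO-dissolved compounds for 17.5 h following a 6 h pre-incubation.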

Records with an inconclusive call do not appear. Values without a mark were called inactive. Calls of active or inactive are those of the source. Unless noted, calls come from the whole dose curve; as a rule, active = well fitted curve in the direction sought with a large enough effect in the repeat runs; inconclusive = weak or mixed curves; inactive = no such curve, though single readings can be large; an effect the other way counts as inactive or inconclusive.
% is set by controls: 0 for no effect and ±100 for the full control effect.

Sequence of Thyrotropin receptor (Homo sapiens) (P16473 whole entry, looked up): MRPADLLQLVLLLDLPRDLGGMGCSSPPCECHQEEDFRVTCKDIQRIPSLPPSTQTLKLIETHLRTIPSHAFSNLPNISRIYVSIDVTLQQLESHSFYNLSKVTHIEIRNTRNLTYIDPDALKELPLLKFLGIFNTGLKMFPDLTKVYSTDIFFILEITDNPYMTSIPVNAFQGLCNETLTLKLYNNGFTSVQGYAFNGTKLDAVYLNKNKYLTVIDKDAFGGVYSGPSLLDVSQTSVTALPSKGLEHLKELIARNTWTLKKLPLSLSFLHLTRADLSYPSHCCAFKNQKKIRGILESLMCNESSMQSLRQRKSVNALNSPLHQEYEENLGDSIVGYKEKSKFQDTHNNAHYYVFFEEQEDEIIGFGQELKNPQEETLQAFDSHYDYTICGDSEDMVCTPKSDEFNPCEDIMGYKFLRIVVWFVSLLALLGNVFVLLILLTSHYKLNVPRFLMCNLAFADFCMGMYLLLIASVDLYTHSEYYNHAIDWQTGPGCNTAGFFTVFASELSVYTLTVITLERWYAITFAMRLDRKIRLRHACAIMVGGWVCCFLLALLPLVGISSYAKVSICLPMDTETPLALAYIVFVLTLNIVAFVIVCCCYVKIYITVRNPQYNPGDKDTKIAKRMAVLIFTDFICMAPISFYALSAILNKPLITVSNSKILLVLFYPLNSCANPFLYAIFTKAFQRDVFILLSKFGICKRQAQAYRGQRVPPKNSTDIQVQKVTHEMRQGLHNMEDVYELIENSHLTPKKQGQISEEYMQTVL
Sequence of Nuclear receptor subfamily 1 group I member 3 (Homo sapiens) (Q14994 whole entry, looked up): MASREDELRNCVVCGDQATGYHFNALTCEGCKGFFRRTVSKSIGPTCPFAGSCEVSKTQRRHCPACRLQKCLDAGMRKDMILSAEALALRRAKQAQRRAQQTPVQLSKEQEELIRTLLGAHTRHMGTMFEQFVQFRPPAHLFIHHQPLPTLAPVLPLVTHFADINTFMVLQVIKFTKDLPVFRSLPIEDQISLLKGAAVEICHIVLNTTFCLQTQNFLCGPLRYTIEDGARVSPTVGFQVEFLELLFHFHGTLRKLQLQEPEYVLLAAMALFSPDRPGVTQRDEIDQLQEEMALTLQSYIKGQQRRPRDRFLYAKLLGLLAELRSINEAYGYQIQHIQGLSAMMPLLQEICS

As for `CC(=O)/C(C)=C/C1C(C)=CCCC1(C)C` (stereo not drawn), the Potency entry in experiment [1], in [2], in experiment [3], in [4], in [5] and in [6] was “inactive” each time. The Potency result in [7], in [8], in [9], in experiment [10], in experiment [11] and in experiment [12] was “inactive” throughout. Further, in experiment [13], the Potency entry is “inactive”.

In the case of `Cc1ncsc1CCO`, the Potency entry in [1], in experiment [2], in experiment [3], in [4], in experiment [5] and in experiment [6] was “inactive” each time. The Potency result in experiment [7], in experiment [14], in experiment [8], in experiment [9], in [10] and in experiment [13] was “inactive” throughout.

With `CCCCCCCCCCCCCCCC(=O)OC/C=C(C)/C=C/C=C(C)/C=C/C1=C(C)CCCC1(C)C`, the Potency result in experiment [1], in experiment [2], in experiment [3], in experiment [4], in experiment [5] and in experiment [6] was “inactive” throughout. In addition, the Potency result in experiment [7], in [14], in [8], in experiment [9], in experiment [10] and in [13] was “inactive” each time.

On to `CCCCCCCCN(C)C`, for which the Potency entry in [1], in experiment [2], in [3], in experiment [4], in experiment [6] and in experiment [7] was “inactive” throughout. Also, the Potency result in [14], in experiment [10], in experiment [11], in experiment [12] and in [13] was “inactive” each time.

On to `CCCCCOC(=O)c1ccc(O)cc1`, for which the Potency entry in experiment [1], in experiment [2], in experiment [3], in experiment [7], in experiment [8] and in experiment [11] was “inactive” each time. The Potency in [4] was 1.23 µM (active); in experiment [6], 36 µM (active); in experiment [9], 55.1 µM (active); in experiment [12], 27.6 µM (active).

`NC[C@H]1O[C@H](O[C@H]2[C@H](O)[C@@H](O[C@H]3O[C@H](CO)[C@@H](O)[C@H](N)[C@H]3O)[C@H](N)C[C@@H]2N)[C@H](O)[C@@H](O)[C@@H]1O`: the results for the activity change, negative = cytotoxicity in [1], in [2] and in experiment [14] were -2.14% [at 6.97 µM], -0.107% [at 8.39 µM] and 2.42% [at 8.39 µM], respectively. Further, the activity, negative = inhibition in experiment [3] was 7.6% [at 8.39 µM]. Besides, the viability change, negative = cytotoxic in experiment [5] is -5.48% [at 8.39 µM]; in experiment [10], 5.71% [at 8.39 µM]. Also, the activity change, negative = inhibition in experiment [6] was 8.02% [at 10.5 µM]. The activation was 1.17% [at 8.39 µM] in experiment [12] and -0.345% [at 8.39 µM] in experiment [13].

Take `Cc1occc1S`: the Potency entry in experiment [1], in [2], in [4], in experiment [5], in experiment [6] and in experiment [7] was “inactive” throughout. Also, the Potency result in experiment [14], in [8], in [9], in experiment [10], in [11] and in experiment [12] was “inactive” throughout.

As for `O=C(O)C(c1ccc(Cl)cc1)c1ccc(Cl)cc1`, the Potency entry in [1], in experiment [2], in experiment [3], in experiment [4], in [5] and in experiment [6] was “inactive” each time. The Potency entry in experiment [14], in experiment [8], in experiment [9], in experiment [10], in experiment [11] and in [12] was “inactive” throughout. In addition, in experiment [13], the Potency entry is “inactive”.

`O=C(O)Cc1cc(I)c(Oc2ccc(O)c(I)c2)c(I)c1`: the Potency result in experiment [1], in experiment [2], in [3], in experiment [4], in experiment [5] and in experiment [14] was “inactive” throughout. In addition, the Potency result in experiment [8], in experiment [10], in experiment [12] and in experiment [13] was “inactive” in each case.

With `CC(C)(C)C1CCCCC1O` (stereo not drawn), the Potency result in experiment [1], in experiment [2], in experiment [3], in experiment [4], in experiment [5] and in [6] was “inactive” throughout. In addition, the Potency entry in [14], in experiment [8], in experiment [9], in [10] and in [13] was “inactive” throughout.

Turning to `C=C(C)C(=O)OCCOc1ccccc1`, the Potency result in [1], in [2], in experiment [3], in [7], in [14] and in experiment [8] was “inactive” throughout. Besides, the Potency result in experiment [9], in [10], in experiment [11] and in experiment [12] was “inactive” throughout. Besides, the Potency in experiment [6] is 35.6 µM (active).

For the molecule `CC(C)NCC(O)COc1ccc(CC(N)=O)cc1` (stereo not drawn), the Potency entry in experiment [1], in experiment [2], in experiment [4], in experiment [5], in [6] and in experiment [7] was “inactive” in each case. In addition, the Potency entry in experiment [10] and in experiment [13] was “inactive” in each case. Moreover, the molecule was called inactive in experiment [15] and in experiment [16].

With `CN1CCN(C2=Nc3ccccc3Sc3ccc(Cl)cc32)CC1`, the Potency result in experiment [1], in experiment [2], in experiment [3], in [4], in experiment [14] and in experiment [8] was “inactive” throughout. The Potency entry in experiment [9], in [10], in experiment [11], in [12] and in [13] was “inactive” throughout.

As to `CCOc1ccc2[nH]cc(C(=O)NCc3ccccc3)c(=O)c2n1`, the Potency entry in experiment [1], in [2], in experiment [3], in experiment [4], in experiment [6] and in experiment [7] was “inactive” in each case. In addition, the Potency result in experiment [14], in experiment [8], in experiment [10], in experiment [12] and in [13] was “inactive” in each case.

As for `Nc1ccc(C(=O)N2CC3CC(CN(Cc4ccccc4)C3)C2)cc1`, the Potency result in experiment [1], in experiment [2], in [3], in [4], in experiment [5] and in [6] was “inactive” each time. Also, the Potency entry in experiment [14], in [9], in experiment [10], in [12] and in experiment [13] was “inactive” in each case.

With `c1ccc(OCc2ccc(CCCN3CCOCC3)cc2)cc1`, the Potency result in experiment [1], in experiment [2], in experiment [3], in [14], in [8] and in experiment [10] was “inactive” throughout. The Potency entry in [11], in experiment [12] and in experiment [13] was “inactive” throughout. Moreover, the Potency was 13.3 µM (active) in [4] and 29.8 µM (active) in experiment [9].

For `Cc1ccccn1`, the Potency entry in experiment [1], in experiment [2], in [3], in experiment [4], in experiment [5] and in [8] was “inactive” in each case. Also, the Potency result in [9], in experiment [10], in experiment [11] and in experiment [12] was “inactive” in each case.

As to `CC(C)(C)c1cc(CO)cc(C(C)(C)C)c1O`, the Potency entry in experiment [1], in [2], in experiment [3], in experiment [4], in [6] and in [7] was “inactive” in each case. In addition, the Potency entry in experiment [14], in experiment [8], in experiment [10], in experiment [12] and in [13] was “inactive” each time. In experiment [9], the Potency was 24.8 µM (active).

As to `OCCC1CCCCN1` (stereo not drawn), the Potency entry in experiment [1], in [2], in experiment [3], in [4], in experiment [5] and in experiment [6] was “inactive” in each case. In addition, the Potency result in [10] and in [13] was “inactive” in each case.

The values above are taken from PubChem BioAssay (Tox21).
